{
  "source": "PubChem BioAssay (NCATS)",
  "note": "Calls of active or inactive are those of the source. Calls follow the shape of the dose curve; as a rule, active = well fitted curve in the direction sought with a large enough effect (not every such curve was filed as active); inconclusive = small, poorly fitted or top-dose-only effect, or effect the other way, or another doubt; inactive = no such curve, though single readings can be large or run the other way.",
  "data": [
    {"biological_target": "Pyruvate kinase PKM (Homo sapiens) (UniProt P14618)", "sequence (P14618 whole entry, looked up)": "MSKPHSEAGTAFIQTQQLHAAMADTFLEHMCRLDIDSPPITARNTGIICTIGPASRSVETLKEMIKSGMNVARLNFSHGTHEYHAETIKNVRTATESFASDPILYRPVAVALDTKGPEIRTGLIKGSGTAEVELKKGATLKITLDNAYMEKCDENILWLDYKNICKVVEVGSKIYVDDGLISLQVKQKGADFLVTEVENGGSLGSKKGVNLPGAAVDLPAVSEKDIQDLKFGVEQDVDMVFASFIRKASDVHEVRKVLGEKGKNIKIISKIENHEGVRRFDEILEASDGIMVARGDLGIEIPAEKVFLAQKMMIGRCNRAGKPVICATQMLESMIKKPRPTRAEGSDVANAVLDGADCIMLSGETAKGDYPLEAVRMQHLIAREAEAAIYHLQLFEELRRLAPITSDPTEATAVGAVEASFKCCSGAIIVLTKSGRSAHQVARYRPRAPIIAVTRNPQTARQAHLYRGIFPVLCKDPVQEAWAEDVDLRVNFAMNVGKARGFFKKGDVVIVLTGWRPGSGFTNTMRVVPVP", "assay": "qHTS Assay for Activators of Human Muscle Pyruvate Kinase (AID 954)", "settings": "purified human muscle pyruvate kinase, luciferase-coupled luminescence, 1 h; series mostly up to 57.5 µM", "method_in_brief": "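Luminescence from a luciferase ATP-detection/stop reagent reported PKM2 activity. Reactions contained 0.1 nM purified human enzyme, 0.5 mM PEP, 0.1 mM ADP and 7 mM MgCl2 at pH 7.2, run 1 h at RT.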", "values": [
      {"smiles": "COc1cc(NS(C)(=O)=O)ccc1Nc1c2ccccc2nc2ccccc12", "outcome": "inactive"},
      {"smiles": "CC(C)COC(=O)OCN1C(=O)CN(CCN2CC(=O)N(COC(=O)OCC(C)C)C(=O)C2)CC1=O", "outcome": "inactive"},
      {"smiles": "CCCC1O[C@@H]2C[C@H]3[C@@H]4CCC5=CC(=O)C=C[C@]5(C)[C@H]4[C@@H](O)C[C@]3(C)[C@]2(C(=O)CO)O1", "note": "(some centres undefined)", "outcome": "inactive"},
      {"smiles": "CNCCC=C1c2ccccc2CCc2ccccc21", "outcome": "inactive"}
    ]}
  ]
}
